# Data as given in PubChem BioAssay (Tox21).
# Inconclusive results are not listed. Entries that show only a call come without a potency. The source holds several records for some structures; these can differ, active in one and inactive in another. Active and inactive are the calls of the source. Unless noted, calls follow the shape of the full dose curve.
# Key:
# [1] = target: Thyrotropin receptor (Homo sapiens) (UniProt P16473); test: qHTS assay to identify small molecule agonists of the thyroid stimulating hormone receptor (TSHR) signaling pathway (AID 1224843); also: nearly all actives have a fitted effect of over 45% in size; also: potency is read from the fitted curve at half-maximal effect
# Chain of Thyrotropin receptor (Homo sapiens) (P16473 whole entry, looked up): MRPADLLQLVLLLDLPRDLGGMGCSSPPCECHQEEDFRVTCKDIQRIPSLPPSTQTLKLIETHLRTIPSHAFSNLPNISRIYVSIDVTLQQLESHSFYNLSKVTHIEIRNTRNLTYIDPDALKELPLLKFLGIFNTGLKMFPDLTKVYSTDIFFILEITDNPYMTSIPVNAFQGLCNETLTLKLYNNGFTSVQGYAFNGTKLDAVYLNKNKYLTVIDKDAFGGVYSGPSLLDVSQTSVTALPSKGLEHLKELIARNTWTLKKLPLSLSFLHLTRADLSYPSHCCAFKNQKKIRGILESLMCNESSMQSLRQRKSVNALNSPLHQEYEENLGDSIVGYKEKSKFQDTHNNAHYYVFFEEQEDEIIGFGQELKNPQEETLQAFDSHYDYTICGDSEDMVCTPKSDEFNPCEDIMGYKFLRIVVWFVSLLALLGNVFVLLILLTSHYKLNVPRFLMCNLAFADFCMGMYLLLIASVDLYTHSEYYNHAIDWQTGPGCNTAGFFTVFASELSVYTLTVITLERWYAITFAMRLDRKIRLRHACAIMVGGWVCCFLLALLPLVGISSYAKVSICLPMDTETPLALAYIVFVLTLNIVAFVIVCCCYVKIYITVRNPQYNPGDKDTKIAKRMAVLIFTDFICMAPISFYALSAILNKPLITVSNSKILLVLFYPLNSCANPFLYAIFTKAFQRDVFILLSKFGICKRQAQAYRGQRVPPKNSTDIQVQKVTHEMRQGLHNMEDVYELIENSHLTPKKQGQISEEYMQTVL
# Procedure, shortened: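 Using 15 concentrations per compound in triplicate, cAMP production was monitored in TSHR-HEK293 cells after 30 min compound incubation at RT; HTRF reagents followed, with fluorescence intensity recorded after 1 h.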
# [2] = qHTS assay to identify small molecule agonists of the hypoxia (HIF-1) signaling pathway - cell viability counter screen (AID 1224844); also: nearly all actives have a fitted effect of over 50% in size; also: potency is read from the fitted curve at half-maximal effect
# Procedure, shortened: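 In this counter screen, HRE-bla ME-180 cell viability after 17 hrs of compound exposure at 37C was read by CellTiter-Glo luminescence, multiplexed with the beta-lactamase reporter measurement.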
# [3] = qHTS assay to identify small molecule agonists of H2AX (AID 1224845; active = well fitted activation curve with a large enough effect in the signal ratio in the repeat runs, not every such curve was filed as active; the % refers to the signal ratio)
# Procedure, shortened: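 Wild-type CHO-K1 cells plated overnight, then exposed 3 hr at 37C to compounds at 15 concentrations (0.76% DMSO). Lysed, then HTRF anti-pH2AX(S139)-cryptate/anti-H2AX-d2 detection after 24 hr at room temperature; emissions 665 and 620 nm.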
# [4] = qHTS assay to identify small molecule agonists of the hypoxia (HIF-1) signaling pathway (AID 1224846; active = well fitted activation curve with a large enough effect in the signal ratio in the repeat runs, not every such curve was filed as active; the % refers to the signal ratio)
# Procedure, shortened: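 ME-180 HRE-bla reporter cells; compounds in DMSO, 17 h at 37C; read-out beta-lactamase via CCF4-AM FRET.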
# [5] = qHTS assay to identify small molecule agonists of H2AX - cell viability counter screen (AID 1224847); also: nearly all actives have a fitted effect of over 30% in size; also: potency is read from the fitted curve at half-maximal effect
# Procedure, shortened: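 Counter-screen for viability: CellTiter-Glo ATP luminescence read after 3 h compound treatment (15-point titration, 0.76% DMSO final) of CHO-K1 cells at 37C, with 30 min room-temperature reagent incubation.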
# [6] = qHTS RealTime-Glo MT Cell Viability Assay in HepG2 cells - 24 hour (AID 1224867; active = well fitted curve in the direction sought with a large enough effect in the repeat runs; an effect the other way counts as inactive or inconclusive; also: nearly all actives have a fitted effect of over 50% in size; also: potency is read from the fitted curve at half-maximal effect)
# Procedure, shortened: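 Tox21 10K library screened in qHTS format on HepG2 cells carrying RealTime-Glo reagents. Compounds were added after a 5 h preincubation, and the luminescent signal from continuous culture was measured repeatedly during 40 h treatment.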
# [7] = qHTS RealTime-Glo MT Cell Viability Assay in HEK293 cells - 32 hour (AID 1224868; active = well fitted curve in the direction sought with a large enough effect in the repeat runs; an effect the other way counts as inactive or inconclusive; also: nearly all actives have a fitted effect of over 50% in size; also: potency is read from the fitted curve at half-maximal effect)
# Procedure, shortened: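 Luminescence generated by NanoLuc from substrate produced by living HEK293 cells served as the viability signal. Each value reflects the reading at its stated time point during continuous 40 h compound exposure at 37 C.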
# [8] = A CellTox Green Cytotoxicity Assay to monitor cytotoxicity in HEK293 cells - 0 hour (AID 1224869; active = well fitted curve in the direction sought with a large enough effect in the repeat runs; an effect the other way counts as inactive or inconclusive; also: nearly all actives have a fitted effect of over 50% in size)
# Procedure, shortened: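 Real-time, in one plate: 600 HEK293 cells/well with dead-cell DNA dye, pinned compound after 5 h, 37 C incubation over 40 h; viable cells give no appreciable fluorescence.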
# [9] = qHTS assay to identify small molecule antagonists of the estrogen related receptor (ERR) signaling pathway from Tox21 library (AID 1224848; active = well fitted curve in the direction sought with a large enough effect in the repeat runs; an effect the other way counts as inactive or inconclusive; also: nearly all actives have a fitted effect of over 50% in size; also: potency is read from the fitted curve at half-maximal effect)
# Procedure, shortened: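 Tox21 10K compounds in DMSO tested for ERR pathway antagonism in NTP's ERR cell line; 18 h, 37 C exposure; ONE-Glo luminescence.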
# [10] = qHTS assay to identify small molecule agonists of the estrogen related receptor (ERR) signaling pathway from Tox21 library (AID 1224849); conditions: ERR reporter cell line, ONE-Glo luciferase, 18 h; also: nearly all actives have a fitted effect of over 15% in size
# Procedure, shortened: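 Luciferase activity in ERR pathway reporter cells served as the agonist readout; exposure lasted 18 h at 37 C, with ONE-Glo detection after 30 min at room temperature.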
# [11] = at 92.4 µM (top of the series) unless noted
SMILES,Potency [1],Potency [2],Potency [3],outcome [4],Potency [5],Potency [6],Potency [7],Potency [8],Potency [9],"activity change, positive = activation [10, 11]","activity change, positive = activation ([10]; at 42.5 µM (top of the series))","activity change, positive = activation ([10]; at 92.4 µM (top of the series))"
O=C(OC(=O)c1ccccc1)c1ccccc1,inactive,inactive,inactive,inactive,inactive,inactive,inactive,inactive,,,,
C1COC1,inactive,inactive,inactive,inactive,inactive,inactive,inactive,inactive,,,,
O=C(O)CCC(=O)C(=O)O,inactive,inactive,inactive,,inactive,inactive,inactive,inactive,,,,
O=C1NC(=O)c2cc([N+](=O)[O-])ccc21,inactive,inactive,inactive,inactive,inactive,inactive,inactive,inactive,,,,
C=COCC(C)C,inactive,inactive,,inactive,inactive,inactive,,inactive,inactive,-0.119% (inactive),,
CC(C)=CCC/C(C)=C/CC/C(C)=C/CCC(=O)OC/C=C(\C)CCC=C(C)C,inactive,inactive,inactive,inactive,,inactive,inactive,inactive,inactive,-0.27% [at 42.5 µM] (inactive),,
Brc1cc(Br)c(Oc2cc(Br)c(Br)cc2Br)cc1Br,inactive,21.3 µM (active),inactive,inactive,inactive,inactive,inactive,inactive,,,,
CCCCCCCCOc1ccc(C(=O)O)cc1,inactive,inactive,inactive,inactive,inactive,inactive,inactive,inactive,,,,
CC1CC(OC(=O)C(O)c2ccccc2)CC(C)(C)N1C (configuration not stated),inactive,inactive,inactive,,inactive,inactive,inactive,inactive,inactive,-3.41% [at 42.5 µM] (inactive),,
O=C(Nc1cccc2c(=O)cc(-c3nn[nH]n3)oc12)c1ccc(OCCCCc2ccccc2)cc1,inactive,5.35 µM (active),inactive,,inactive,inactive,inactive,inactive,,,,
Cc1ccc(C(C)(C)O)cc1,inactive,inactive,inactive,inactive,inactive,inactive,inactive,inactive,,,,
C[C@]12CC[C@@H]3c4ccc(O)cc4CC[C@H]3[C@@H]1CC[C@@H]2OC(=O)CCC1CCCC1,inactive,inactive,,inactive,56.6 µM (active),49 µM (active) and inactive,43.6 µM (active),inactive,,,-30% (inactive),-67.7% (inactive)
C=C1CCC2CC1C2(C)C (configuration not stated),inactive,inactive,inactive,inactive,inactive,inactive,inactive,inactive,,,,
CC(C)c1nc(CN(C)C(=O)N[C@H](C(=O)N[C@@H](Cc2ccccc2)C[C@H](O)[C@H](Cc2ccccc2)NC(=O)OCc2cncs2)C(C)C)cs1,inactive,9.52 µM (active),inactive,inactive,,inactive,21.3 µM (active),inactive,21.1 µM (active),-41.1% [at 42.5 µM] (inactive),,
CCCCOc1ccc(OCCCN2CCOCC2)cc1,inactive,inactive,inactive,,inactive,inactive,,inactive,,,,
CCOc1ccc(Cc2nccc3cc(OCC)c(OCC)cc23)cc1OCC,inactive,inactive,inactive,inactive,,12 µM (active),6.01 µM (active),inactive,,,,
OCCN1CCN(CCCN2c3ccccc3Sc3ccc(Cl)cc32)CC1,inactive,15.1 µM (active),inactive,,,23.9 µM (active),23.9 µM (active),inactive,,-48% [at 42.5 µM] (inactive),,
Cc1cc(C)cc(N)c1,inactive,inactive,inactive,inactive,inactive,inactive,inactive,inactive,,,,
Cc1cc2c(OCC(CNC(C)(C)C)OC(=O)c3ccccc3)cccc2[nH]1 (configuration not stated),26.6 µM (active),inactive,inactive,inactive,inactive,inactive,,inactive,,,,
OC[C@H]1O[C@@H](n2cnc3c(=S)nc[nH]c32)[C@H](O)[C@@H]1O,inactive,inactive,,inactive,3.1 µM (active),inactive,21.3 µM (active),inactive,11.9 µM (active),-47.1% [at 42.5 µM] (inactive),,
CCOC(=O)/C=C/C(=O)OCC,inactive,inactive,,inactive,inactive,inactive,inactive,inactive,inactive,6.14% (inactive),,
CCCCCCNC(=O)n1cc(F)c(=O)[nH]c1=O,inactive,inactive,,inactive,inactive,inactive,inactive,inactive,,-8.15% [at 42.5 µM] (inactive),,
CC(=O)OCC[N+](C)(C)C,inactive,inactive,inactive,,inactive,inactive,inactive,inactive,,,,
CC(CCC(=O)O)C(=O)O (configuration not stated),inactive,inactive,inactive,,inactive,inactive,inactive,inactive,,3.47% (inactive),,
CCOC(=O)OC(C)OC(=O)[C@@H]1N2C(=O)[C@@H](NC(=O)[C@H](N)c3ccccc3)[C@H]2SC1(C)C (some centres not stated),inactive,inactive,inactive,,inactive,inactive,inactive,inactive,,,,
